Experimental data from the supplement of paper PMC11732987, “Enantioselective OTUD7B fragment discovery through chemoproteomics screening and high-throughput optimisation” (Communications Chemistry, 2025).

Columns and labels:
Experiment in all cases: log2 ratio of Biotin-Ahx-Ub-VS probe labelling (fragment/DMSO); higher = less target engagement (more negative = stronger competition), active = hit call of the paper (q ≤ 0.05, log2 ratio ≤ -1)
Settings in all cases: compound concentration: 200 uM; treatment time: 3 h
[1] = molecular target: USP34 (UniProt Q70CQ2)
In short: (§1)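 HEK293T lysate, 495 µg per sample in Tris/CHAPS/IGEPAL buffer with protease inhibitors, was treated in triplicate with fragment at 200 µM or vehicle for 3 h and then with Biotin-Ahx-Ub-VS at 0.5 µM final for 1 h. Labelled DUBs were NeutrAvidin-enriched, digested with LysC and trypsin, and run by diaPASEF LC-MS/MS. Spectronaut label-free quantities were global-median-normalised, and values are average log2 fragment/vehicle ratios by unpaired t-test on proteins with ≥2 unique peptides.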

[2] = molecular target: T1, USP36 (UniProt Q9P275)
T1 sequence (whole entry): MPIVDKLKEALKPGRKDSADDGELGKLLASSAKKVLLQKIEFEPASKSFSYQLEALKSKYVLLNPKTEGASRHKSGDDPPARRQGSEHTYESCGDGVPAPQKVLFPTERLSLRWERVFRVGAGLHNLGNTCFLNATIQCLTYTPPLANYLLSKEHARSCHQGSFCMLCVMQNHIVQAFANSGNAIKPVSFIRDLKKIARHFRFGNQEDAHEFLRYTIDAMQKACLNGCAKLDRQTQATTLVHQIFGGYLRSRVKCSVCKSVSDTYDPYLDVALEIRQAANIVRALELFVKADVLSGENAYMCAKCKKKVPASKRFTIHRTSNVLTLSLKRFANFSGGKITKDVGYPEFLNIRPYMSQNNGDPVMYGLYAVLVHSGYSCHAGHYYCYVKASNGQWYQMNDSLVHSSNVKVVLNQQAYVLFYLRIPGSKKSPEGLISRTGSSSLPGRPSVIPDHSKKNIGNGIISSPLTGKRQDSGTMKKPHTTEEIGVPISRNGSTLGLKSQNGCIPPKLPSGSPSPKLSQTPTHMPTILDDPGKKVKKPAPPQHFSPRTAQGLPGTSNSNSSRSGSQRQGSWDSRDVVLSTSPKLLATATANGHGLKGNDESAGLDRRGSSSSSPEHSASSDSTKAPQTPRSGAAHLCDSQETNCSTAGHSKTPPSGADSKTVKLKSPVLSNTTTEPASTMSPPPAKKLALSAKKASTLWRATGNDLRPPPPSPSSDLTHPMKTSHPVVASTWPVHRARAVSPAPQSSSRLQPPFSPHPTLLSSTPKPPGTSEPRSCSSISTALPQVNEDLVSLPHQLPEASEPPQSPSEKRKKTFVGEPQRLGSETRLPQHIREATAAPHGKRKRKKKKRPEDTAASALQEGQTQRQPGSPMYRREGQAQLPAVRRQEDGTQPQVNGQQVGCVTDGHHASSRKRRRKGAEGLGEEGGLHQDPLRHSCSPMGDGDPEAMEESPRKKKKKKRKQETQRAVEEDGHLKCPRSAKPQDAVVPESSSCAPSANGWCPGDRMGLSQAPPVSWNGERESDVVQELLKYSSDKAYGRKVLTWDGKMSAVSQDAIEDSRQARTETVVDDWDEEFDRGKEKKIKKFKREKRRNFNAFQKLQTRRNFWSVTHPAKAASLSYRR
In short: as §1

[3] = molecular target: T2, USP38 (UniProt Q8NB14)
T2 sequence (whole entry): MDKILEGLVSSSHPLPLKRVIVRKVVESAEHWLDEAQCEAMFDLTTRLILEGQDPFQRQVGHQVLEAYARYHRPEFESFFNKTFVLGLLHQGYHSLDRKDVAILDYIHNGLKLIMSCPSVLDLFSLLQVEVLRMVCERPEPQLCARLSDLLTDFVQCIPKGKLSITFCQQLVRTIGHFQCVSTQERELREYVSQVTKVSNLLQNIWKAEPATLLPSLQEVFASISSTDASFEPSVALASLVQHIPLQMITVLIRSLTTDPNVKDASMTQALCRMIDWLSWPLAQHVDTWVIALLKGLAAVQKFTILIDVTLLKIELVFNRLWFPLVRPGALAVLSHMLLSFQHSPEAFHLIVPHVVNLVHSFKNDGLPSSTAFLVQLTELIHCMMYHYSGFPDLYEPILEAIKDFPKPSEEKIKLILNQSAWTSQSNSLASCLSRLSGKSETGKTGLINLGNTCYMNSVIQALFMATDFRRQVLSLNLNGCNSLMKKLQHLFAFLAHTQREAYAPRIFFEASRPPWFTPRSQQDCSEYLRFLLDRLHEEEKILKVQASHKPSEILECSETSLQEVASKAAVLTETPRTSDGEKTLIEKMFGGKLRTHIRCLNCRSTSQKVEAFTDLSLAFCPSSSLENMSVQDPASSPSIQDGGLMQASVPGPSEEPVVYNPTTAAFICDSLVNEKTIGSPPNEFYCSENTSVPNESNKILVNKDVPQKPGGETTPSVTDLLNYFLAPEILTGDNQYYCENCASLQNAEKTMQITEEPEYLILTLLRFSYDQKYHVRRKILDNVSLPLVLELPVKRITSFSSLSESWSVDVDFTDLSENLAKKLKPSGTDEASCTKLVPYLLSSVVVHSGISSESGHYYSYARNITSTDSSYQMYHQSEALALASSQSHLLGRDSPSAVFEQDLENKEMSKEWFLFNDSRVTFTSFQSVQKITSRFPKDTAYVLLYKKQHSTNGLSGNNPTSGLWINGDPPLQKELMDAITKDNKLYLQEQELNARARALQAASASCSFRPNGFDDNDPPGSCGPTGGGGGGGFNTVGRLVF
In short: as §1

[4] = molecular target: T3, USP39 (UniProt Q53GS9)
T3 sequence (whole entry): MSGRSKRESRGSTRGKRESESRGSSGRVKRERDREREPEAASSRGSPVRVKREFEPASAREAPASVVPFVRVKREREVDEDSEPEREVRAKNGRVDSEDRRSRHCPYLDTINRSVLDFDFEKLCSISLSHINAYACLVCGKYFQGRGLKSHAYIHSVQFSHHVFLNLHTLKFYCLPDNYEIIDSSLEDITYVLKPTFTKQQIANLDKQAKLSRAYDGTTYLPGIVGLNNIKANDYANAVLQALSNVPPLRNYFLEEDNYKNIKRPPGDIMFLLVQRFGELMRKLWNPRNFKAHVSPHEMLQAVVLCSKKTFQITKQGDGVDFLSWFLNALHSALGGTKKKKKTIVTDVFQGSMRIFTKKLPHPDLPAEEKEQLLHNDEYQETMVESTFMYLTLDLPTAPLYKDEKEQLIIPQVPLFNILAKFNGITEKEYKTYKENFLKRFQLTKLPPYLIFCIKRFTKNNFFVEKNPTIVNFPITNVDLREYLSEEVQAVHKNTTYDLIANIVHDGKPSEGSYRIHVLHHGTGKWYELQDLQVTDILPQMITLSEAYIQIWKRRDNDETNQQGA
In short: as §1

[5] = molecular target: T4, USP4 (UniProt Q13107)
T4 sequence (whole entry): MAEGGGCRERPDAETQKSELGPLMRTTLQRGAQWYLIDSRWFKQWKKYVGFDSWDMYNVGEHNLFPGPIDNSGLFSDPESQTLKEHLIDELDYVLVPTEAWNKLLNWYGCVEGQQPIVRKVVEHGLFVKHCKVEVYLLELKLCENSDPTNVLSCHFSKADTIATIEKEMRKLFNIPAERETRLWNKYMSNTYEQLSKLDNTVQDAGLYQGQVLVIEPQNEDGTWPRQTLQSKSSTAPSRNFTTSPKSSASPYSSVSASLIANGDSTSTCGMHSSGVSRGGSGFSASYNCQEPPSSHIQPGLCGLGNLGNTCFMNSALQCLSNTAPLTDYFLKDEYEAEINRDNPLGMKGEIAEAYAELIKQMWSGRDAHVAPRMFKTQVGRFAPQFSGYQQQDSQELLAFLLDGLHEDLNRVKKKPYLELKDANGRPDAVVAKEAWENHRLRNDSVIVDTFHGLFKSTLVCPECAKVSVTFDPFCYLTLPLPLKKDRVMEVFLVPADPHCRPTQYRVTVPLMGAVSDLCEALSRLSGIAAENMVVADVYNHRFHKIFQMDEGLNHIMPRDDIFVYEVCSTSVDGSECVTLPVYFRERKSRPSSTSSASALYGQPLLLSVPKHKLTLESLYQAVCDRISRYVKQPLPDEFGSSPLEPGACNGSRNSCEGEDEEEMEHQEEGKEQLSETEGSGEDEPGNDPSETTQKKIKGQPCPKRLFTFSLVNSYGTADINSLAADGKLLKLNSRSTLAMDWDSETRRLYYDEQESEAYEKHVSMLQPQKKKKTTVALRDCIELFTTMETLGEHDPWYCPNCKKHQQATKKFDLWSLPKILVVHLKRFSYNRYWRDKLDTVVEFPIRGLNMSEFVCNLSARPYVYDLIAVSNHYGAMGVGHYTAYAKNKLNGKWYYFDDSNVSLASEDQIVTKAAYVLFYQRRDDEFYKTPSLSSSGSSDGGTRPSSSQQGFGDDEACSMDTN
In short: as §1

Measured: log2 ratio of Biotin-Ahx-Ub-VS probe labelling

USP34, sequence (Q70CQ2 whole entry, the tested form may be a part): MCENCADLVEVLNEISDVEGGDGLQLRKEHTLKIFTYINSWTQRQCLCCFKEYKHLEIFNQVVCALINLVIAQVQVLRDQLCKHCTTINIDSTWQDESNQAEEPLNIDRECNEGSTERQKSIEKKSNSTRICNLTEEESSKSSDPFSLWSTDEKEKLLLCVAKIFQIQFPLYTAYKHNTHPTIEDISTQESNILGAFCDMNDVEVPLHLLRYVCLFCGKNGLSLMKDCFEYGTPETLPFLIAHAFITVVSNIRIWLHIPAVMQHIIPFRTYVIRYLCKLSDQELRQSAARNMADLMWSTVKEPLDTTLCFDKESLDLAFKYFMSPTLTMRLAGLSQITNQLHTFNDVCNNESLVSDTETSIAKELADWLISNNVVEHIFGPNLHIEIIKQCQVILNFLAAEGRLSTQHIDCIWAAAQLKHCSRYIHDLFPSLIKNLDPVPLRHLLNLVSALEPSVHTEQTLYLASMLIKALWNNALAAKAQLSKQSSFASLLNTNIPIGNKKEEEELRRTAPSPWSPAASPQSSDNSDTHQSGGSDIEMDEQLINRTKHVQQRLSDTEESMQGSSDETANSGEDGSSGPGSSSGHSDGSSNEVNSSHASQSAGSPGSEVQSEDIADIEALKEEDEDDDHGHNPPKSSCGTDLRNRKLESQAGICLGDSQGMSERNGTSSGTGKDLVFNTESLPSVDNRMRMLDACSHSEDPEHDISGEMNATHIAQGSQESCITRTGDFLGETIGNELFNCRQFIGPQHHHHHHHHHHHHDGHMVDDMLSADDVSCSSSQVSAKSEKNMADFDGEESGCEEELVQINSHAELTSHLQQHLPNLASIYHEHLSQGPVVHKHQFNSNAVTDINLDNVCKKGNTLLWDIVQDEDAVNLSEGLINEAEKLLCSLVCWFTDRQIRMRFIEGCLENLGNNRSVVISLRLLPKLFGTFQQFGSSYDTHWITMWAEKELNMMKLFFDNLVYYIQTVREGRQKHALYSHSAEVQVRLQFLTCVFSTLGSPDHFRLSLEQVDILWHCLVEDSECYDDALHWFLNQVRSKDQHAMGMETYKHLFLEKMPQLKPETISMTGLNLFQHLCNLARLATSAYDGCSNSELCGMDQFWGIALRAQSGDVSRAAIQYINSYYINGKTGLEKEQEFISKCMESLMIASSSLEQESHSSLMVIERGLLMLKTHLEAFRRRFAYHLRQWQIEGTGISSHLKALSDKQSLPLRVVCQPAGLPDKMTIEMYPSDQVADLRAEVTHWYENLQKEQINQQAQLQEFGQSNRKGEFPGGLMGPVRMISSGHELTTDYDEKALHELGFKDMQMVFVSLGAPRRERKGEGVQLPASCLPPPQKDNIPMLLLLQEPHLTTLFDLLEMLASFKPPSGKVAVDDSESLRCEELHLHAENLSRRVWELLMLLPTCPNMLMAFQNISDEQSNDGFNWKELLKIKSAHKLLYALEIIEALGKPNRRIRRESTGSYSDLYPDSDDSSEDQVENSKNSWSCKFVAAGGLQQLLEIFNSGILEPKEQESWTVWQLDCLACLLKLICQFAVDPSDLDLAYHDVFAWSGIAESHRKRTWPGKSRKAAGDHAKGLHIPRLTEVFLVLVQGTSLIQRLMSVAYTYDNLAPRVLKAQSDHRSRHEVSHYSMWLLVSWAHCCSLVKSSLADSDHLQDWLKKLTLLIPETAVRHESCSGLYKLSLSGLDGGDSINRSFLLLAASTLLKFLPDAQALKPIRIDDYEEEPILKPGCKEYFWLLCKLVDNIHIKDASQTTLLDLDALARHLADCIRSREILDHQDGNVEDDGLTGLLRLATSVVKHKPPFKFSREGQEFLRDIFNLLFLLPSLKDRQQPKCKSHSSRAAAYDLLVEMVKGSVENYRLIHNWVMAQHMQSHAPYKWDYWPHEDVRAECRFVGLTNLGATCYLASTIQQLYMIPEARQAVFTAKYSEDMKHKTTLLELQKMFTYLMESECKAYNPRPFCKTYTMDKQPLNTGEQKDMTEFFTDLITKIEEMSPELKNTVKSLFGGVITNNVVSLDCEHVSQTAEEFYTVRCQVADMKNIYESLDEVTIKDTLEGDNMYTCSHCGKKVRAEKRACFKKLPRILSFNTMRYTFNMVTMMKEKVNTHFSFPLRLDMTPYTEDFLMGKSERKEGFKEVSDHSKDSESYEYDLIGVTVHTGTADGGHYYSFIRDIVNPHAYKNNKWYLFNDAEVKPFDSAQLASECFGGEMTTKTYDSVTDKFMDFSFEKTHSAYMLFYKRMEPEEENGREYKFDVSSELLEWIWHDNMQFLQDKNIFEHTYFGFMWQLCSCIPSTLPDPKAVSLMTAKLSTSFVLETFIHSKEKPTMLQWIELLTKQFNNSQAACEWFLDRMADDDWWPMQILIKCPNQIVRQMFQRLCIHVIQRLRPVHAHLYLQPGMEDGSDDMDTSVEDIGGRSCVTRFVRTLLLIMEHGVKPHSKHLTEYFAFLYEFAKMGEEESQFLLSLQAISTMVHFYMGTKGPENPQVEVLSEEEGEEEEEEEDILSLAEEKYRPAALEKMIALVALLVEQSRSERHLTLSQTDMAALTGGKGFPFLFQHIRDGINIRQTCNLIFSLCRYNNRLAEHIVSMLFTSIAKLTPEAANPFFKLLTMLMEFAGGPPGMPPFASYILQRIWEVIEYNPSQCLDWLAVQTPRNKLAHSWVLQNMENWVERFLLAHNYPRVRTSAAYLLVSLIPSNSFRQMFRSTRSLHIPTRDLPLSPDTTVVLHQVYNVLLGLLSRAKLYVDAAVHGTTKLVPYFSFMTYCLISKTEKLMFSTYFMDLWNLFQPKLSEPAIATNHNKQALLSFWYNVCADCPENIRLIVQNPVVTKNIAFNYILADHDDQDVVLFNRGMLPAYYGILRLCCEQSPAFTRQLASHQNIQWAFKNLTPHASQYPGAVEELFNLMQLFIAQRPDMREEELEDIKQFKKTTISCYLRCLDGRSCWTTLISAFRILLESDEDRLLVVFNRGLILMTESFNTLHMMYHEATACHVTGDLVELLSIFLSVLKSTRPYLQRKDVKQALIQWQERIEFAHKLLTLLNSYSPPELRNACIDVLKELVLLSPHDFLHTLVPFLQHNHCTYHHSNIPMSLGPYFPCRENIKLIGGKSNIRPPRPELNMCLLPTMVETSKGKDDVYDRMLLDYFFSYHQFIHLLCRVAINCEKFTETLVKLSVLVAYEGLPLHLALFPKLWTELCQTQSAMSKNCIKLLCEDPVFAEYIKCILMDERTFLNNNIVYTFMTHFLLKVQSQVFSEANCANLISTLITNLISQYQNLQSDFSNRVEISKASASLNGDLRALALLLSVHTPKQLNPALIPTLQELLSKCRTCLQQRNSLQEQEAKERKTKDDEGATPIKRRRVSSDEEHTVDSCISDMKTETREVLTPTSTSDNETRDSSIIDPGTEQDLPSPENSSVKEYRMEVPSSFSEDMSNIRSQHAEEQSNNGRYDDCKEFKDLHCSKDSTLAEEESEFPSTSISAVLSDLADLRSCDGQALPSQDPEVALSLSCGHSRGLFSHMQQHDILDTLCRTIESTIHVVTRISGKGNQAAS

O=C(CCl)NC1CCC2(CC1)OCCO2
inactive: [1] -0.314 | [2] -0.227 | [3] -0.0225 | [4] 0.0631 | [5] -0.0958
